PubChem BioAssay (NCI)
This is part of a sample that, as a whole, favours compounds with a hit. Of some 83,000 tested, about 20% had one in any assay.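 Activity criterion: percent growth below 10, measured after cells in 96-well plates were exposed to a single compound concentration for 48 hours.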 The source made the active and inactive calls.

Key:
Assay in all cases: NCI-60 one-dose screen, 48 h (100 = growth as untreated, 0 = no growth, -100 = all killed)
Conditions in all cases: 10 µM unless noted
SK-MEL-2 melanoma = test system: SK-MEL-2 melanoma
EKVX NSCLC = test system: EKVX NSCLC
SN12C renal = test system: SN12C renal
UO-31 renal = test system: UO-31 renal
TK-10 renal = test system: TK-10 renal
ACHN renal = test system: ACHN renal
CAKI-1 renal = test system: CAKI-1 renal
A498 renal = test system: A498 renal
MOLT-4 leukemia = test system: MOLT-4 leukemia
SR leukemia = test system: SR leukemia
RPMI-8226 leukemia = test system: RPMI-8226 leukemia
OVCAR-8 ovarian = test system: OVCAR-8 ovarian
OVCAR-5 ovarian = test system: OVCAR-5 ovarian
OVCAR-4 ovarian = test system: OVCAR-4 ovarian
SK-OV-3 ovarian = test system: SK-OV-3 ovarian
IGROV1 ovarian = test system: IGROV1 ovarian
HS 578T breast = test system: HS 578T breast
NCI/ADR-RES ovarian = test system: NCI/ADR-RES ovarian
OVCAR-3 ovarian = test system: OVCAR-3 ovarian
CCRF-CEM leukemia = test system: CCRF-CEM leukemia

Measured: growth

Nc1nc(Nc2ccccc2SSc2ccccc2Nc2nc(N)nc(-c3ccccc3)n2)nc(-c2ccccc2)n1
active: UO-31 renal -12.6% | SR leukemia -47%
inactive: SK-MEL-2 melanoma 106% | EKVX NSCLC 47.1% | SN12C renal 77.8% | TK-10 renal 101% | ACHN renal 55.8% | CAKI-1 renal 25.2% | A498 renal 78.7% | MOLT-4 leukemia 50.7% | RPMI-8226 leukemia 11.2% | OVCAR-8 ovarian 73.9% | OVCAR-5 ovarian 107% | OVCAR-4 ovarian 63% | SK-OV-3 ovarian 130% | IGROV1 ovarian 52.2% | HS 578T breast 84.3% | NCI/ADR-RES ovarian 14.9%

C[C@@H](Nc1ncnc2ccc(-c3cnc(Cl)c(NS(C)(=O)=O)c3)cc12)c1ccccc1
active: TK-10 renal 3.2% | A498 renal -22.2% | IGROV1 ovarian 3.14%
inactive: SK-MEL-2 melanoma 53.7% | EKVX NSCLC 19.8% | SN12C renal 30.1% | UO-31 renal 26.9% | ACHN renal 43.1% | CAKI-1 renal 10.1% | MOLT-4 leukemia 20.8% | SR leukemia 47.6% | RPMI-8226 leukemia 23.9% | OVCAR-8 ovarian 75.9% | OVCAR-5 ovarian 38.4% | OVCAR-4 ovarian 58.3% | SK-OV-3 ovarian 55.6% | HS 578T breast 27.1% | NCI/ADR-RES ovarian 85%

N#Cc1cnc2ccc(-c3cnc4[nH]ncc4c3)cc2c1N1CCc2cc(F)c(Cl)cc21
active: SK-MEL-2 melanoma -5.98% | EKVX NSCLC -1.26% | SN12C renal 9.07% | UO-31 renal -8.85% | A498 renal -53.7% | MOLT-4 leukemia 4.01% | SR leukemia 8.41% | RPMI-8226 leukemia -1.79% | SK-OV-3 ovarian 4.24% | OVCAR-3 ovarian -5.18% | HS 578T breast -42% | NCI/ADR-RES ovarian 8.51%
inactive: TK-10 renal 13.1% | ACHN renal 12.5% | CAKI-1 renal 15.1% | OVCAR-8 ovarian 19.2% | OVCAR-5 ovarian 19.5% | OVCAR-4 ovarian 15.3%

Cn1ccnc1C(=O)/C=C/c1ccc(NC(=O)c2c(F)c(F)c(F)c(F)c2F)cc1
inactive: SK-MEL-2 melanoma 112% | EKVX NSCLC 99.7% | SN12C renal 101% | UO-31 renal 79.7% | TK-10 renal 133% | ACHN renal 101% | CAKI-1 renal 107% | CCRF-CEM leukemia 86% | MOLT-4 leukemia 85.2% | SR leukemia 70.2% | RPMI-8226 leukemia 80.6% | OVCAR-8 ovarian 102% | OVCAR-5 ovarian 111% | OVCAR-4 ovarian 106% | SK-OV-3 ovarian 129% | IGROV1 ovarian 98.9% | OVCAR-3 ovarian 107% | HS 578T breast 112%

CC(=O)Nc1cccc(Nc2nc(N[C@@H](C)c3ccccc3)c3ccccc3n2)c1
active: A498 renal -33.5% | MOLT-4 leukemia -17% | SR leukemia -43.4% | RPMI-8226 leukemia -30.9% | HS 578T breast 1.68% | NCI/ADR-RES ovarian -0.0139%
inactive: SK-MEL-2 melanoma 38.2% | EKVX NSCLC 24% | SN12C renal 33.4% | UO-31 renal 19.2% | TK-10 renal 54.1% | ACHN renal 28.6% | CAKI-1 renal 18.5% | OVCAR-8 ovarian 39% | OVCAR-5 ovarian 18.6% | OVCAR-4 ovarian 17.5% | SK-OV-3 ovarian 53.6% | IGROV1 ovarian 18.4% | OVCAR-3 ovarian 13%

CNC(=O)c1cc(-c2ccc(NC(=S)Nc3cc(C(F)(F)F)cc(C(F)(F)F)c3)cc2)nc2cccnc12
inactive: SK-MEL-2 melanoma 99.3% | EKVX NSCLC 70% | SN12C renal 86.7% | UO-31 renal 59.7% | TK-10 renal 68.9% | ACHN renal 101% | CAKI-1 renal 71.4% | A498 renal 47.2% | MOLT-4 leukemia 88% | SR leukemia 71.8% | RPMI-8226 leukemia 93.7% | OVCAR-8 ovarian 100% | OVCAR-5 ovarian 102% | OVCAR-4 ovarian 75.3% | SK-OV-3 ovarian 102% | IGROV1 ovarian 75.9% | OVCAR-3 ovarian 106% | HS 578T breast 93.9% | NCI/ADR-RES ovarian 105%

Nc1nc(Nc2ccccc2SSc2ccccc2Nc2nc(N)nc(-c3cccc(Br)c3)n2)nc(-c2cccc(Br)c2)n1
inactive: SK-MEL-2 melanoma 109% | EKVX NSCLC 42.8% | SN12C renal 63.7% | TK-10 renal 104% | ACHN renal 50.1% | CAKI-1 renal 21.6% | A498 renal 72% | RPMI-8226 leukemia 59.6% | OVCAR-8 ovarian 68.4% | OVCAR-5 ovarian 95.5% | OVCAR-4 ovarian 73% | SK-OV-3 ovarian 131% | IGROV1 ovarian 54.9% | OVCAR-3 ovarian 100% | HS 578T breast 74.3% | NCI/ADR-RES ovarian 21.3%
active: UO-31 renal -7.87% | SR leukemia -44%

C=CCn1c(SCC(=O)Nc2ccc(C(=O)/C=C/c3cccc([N+](=O)[O-])c3)cc2)nnc1-c1c[nH]c2ccccc12
inactive: SK-MEL-2 melanoma 93.9% | EKVX NSCLC 89.1% | SN12C renal 85.2% | UO-31 renal 67.8% | TK-10 renal 102% | ACHN renal 91.1% | CAKI-1 renal 87.1% | A498 renal 87.4% | RPMI-8226 leukemia 11.9% | OVCAR-8 ovarian 90.4% | OVCAR-5 ovarian 96.8% | OVCAR-4 ovarian 74.9% | SK-OV-3 ovarian 106% | IGROV1 ovarian 82.7% | OVCAR-3 ovarian 99.8% | HS 578T breast 102% | NCI/ADR-RES ovarian 101%

Oc1[nH]c2ccccc2c1Nn1c(N=N/C=c2/ccc3c(c2)C=NN=3)n[nH]c1=S
inactive: SK-MEL-2 melanoma 104% | EKVX NSCLC 64.2% | SN12C renal 93.9% | UO-31 renal 74.8% | TK-10 renal 165% | ACHN renal 96.8% | CAKI-1 renal 82.8% | A498 renal 82.9% | MOLT-4 leukemia 103% | SR leukemia 84.5% | RPMI-8226 leukemia 91% | OVCAR-8 ovarian 105% | OVCAR-5 ovarian 109% | OVCAR-4 ovarian 84.6% | SK-OV-3 ovarian 106% | OVCAR-3 ovarian 96.8% | HS 578T breast 103% | NCI/ADR-RES ovarian 112%

Cc1ccc(NC(=O)CNc2cc(C(N)=O)cc(F)c2C)c(Cl)c1
inactive: SK-MEL-2 melanoma 101% | EKVX NSCLC 47.5% | SN12C renal 77.1% | UO-31 renal 50.4% | TK-10 renal 102% | ACHN renal 88.9% | CAKI-1 renal 62.6% | A498 renal 39% | MOLT-4 leukemia 90.5% | SR leukemia 95.2% | RPMI-8226 leukemia 90.6% | OVCAR-8 ovarian 99.9% | OVCAR-5 ovarian 87.9% | OVCAR-4 ovarian 75.2% | SK-OV-3 ovarian 104% | IGROV1 ovarian 70.6% | OVCAR-3 ovarian 111% | HS 578T breast 92.8% | NCI/ADR-RES ovarian 105%

CNC(=O)c1cc(N2CCc3cc(NC(=O)Nc4ccc(Cl)c(C(F)(F)F)c4)ccc32)ccn1
inactive: SK-MEL-2 melanoma 88.5% | EKVX NSCLC 55.1% | SN12C renal 65.2% | UO-31 renal 68.4% | TK-10 renal 86.6% | ACHN renal 38.1% | CAKI-1 renal 53.9% | A498 renal 80.3% | MOLT-4 leukemia 35.6% | SR leukemia 45.8% | RPMI-8226 leukemia 33.6% | OVCAR-8 ovarian 62.8% | OVCAR-5 ovarian 106% | OVCAR-4 ovarian 55.9% | SK-OV-3 ovarian 86.6% | IGROV1 ovarian 57.8% | OVCAR-3 ovarian 51.9% | HS 578T breast 44.8% | NCI/ADR-RES ovarian 55%

C=CC(=O)N1CC=C(c2cc3c(N[C@H](C)c4ccccc4)ncnc3[nH]2)CC1
inactive: SK-MEL-2 melanoma 106% | EKVX NSCLC 30.5% | SN12C renal 22.4% | UO-31 renal 19% | ACHN renal 15.1% | CAKI-1 renal 11.3% | MOLT-4 leukemia 97.8% | RPMI-8226 leukemia 85.8% | OVCAR-8 ovarian 85.8% | OVCAR-5 ovarian 37.5% | OVCAR-4 ovarian 71.9% | SK-OV-3 ovarian 47.4% | OVCAR-3 ovarian 70.3% | HS 578T breast 39.9% | NCI/ADR-RES ovarian 89.5%
active: TK-10 renal -3.79% | A498 renal -17.4% | IGROV1 ovarian 6.95%

CC(=O)Nc1cccc(Nc2nc(N[C@H](C)c3ccccc3)c3ccccc3n2)c1
inactive: SK-MEL-2 melanoma 73.6% | EKVX NSCLC 52% | SN12C renal 53.9% | UO-31 renal 40.5% | TK-10 renal 68.1% | ACHN renal 77.9% | CAKI-1 renal 35.8% | A498 renal 22.8% | MOLT-4 leukemia 16.8% | OVCAR-8 ovarian 74.8% | OVCAR-5 ovarian 70.6% | OVCAR-4 ovarian 34.9% | SK-OV-3 ovarian 94.8% | IGROV1 ovarian 51.8% | OVCAR-3 ovarian 55.9% | HS 578T breast 80.5% | NCI/ADR-RES ovarian 39.1%
active: SR leukemia -7.47% | RPMI-8226 leukemia -20.3%

Cc1cc(S(=O)(=O)N(C)C)cc(NCC(=O)NC(=O)NCC(C)C)c1C
inactive: SK-MEL-2 melanoma 105% | EKVX NSCLC 63.1% | SN12C renal 87.9% | UO-31 renal 57.1% | TK-10 renal 68.2% | ACHN renal 94.4% | CAKI-1 renal 64.3% | A498 renal 51.7% | SR leukemia 91% | RPMI-8226 leukemia 97.4% | OVCAR-8 ovarian 104% | OVCAR-5 ovarian 87.8% | OVCAR-4 ovarian 76.4% | SK-OV-3 ovarian 112% | IGROV1 ovarian 77.2% | OVCAR-3 ovarian 112% | HS 578T breast 103% | NCI/ADR-RES ovarian 114%

C=C(C)[C@@H]1CC[C@]2(COCCCNCCC#N)CC[C@]3(C)[C@H](CC[C@@H]4[C@@]5(C)CC[C@H](OCCCNCCC#N)C(C)(C)[C@@H]5CC[C@]43C)[C@@H]12
inactive: SK-MEL-2 melanoma 93.7% | EKVX NSCLC 36.1% | SN12C renal 52% | UO-31 renal 41.3% | TK-10 renal 74.9% | ACHN renal 65.3% | CAKI-1 renal 34.8% | A498 renal 43.3% | MOLT-4 leukemia 28.2% | RPMI-8226 leukemia 34% | OVCAR-8 ovarian 66.6% | OVCAR-5 ovarian 83.7% | OVCAR-4 ovarian 23.9% | SK-OV-3 ovarian 97.8% | IGROV1 ovarian 72.1% | HS 578T breast 72.6% | NCI/ADR-RES ovarian 37.3%

NS(=O)(=O)c1ccc(Nc2nc(SCC(=O)c3ccc(Cl)cc3)nc3c2CCCC3)cc1
inactive: SK-MEL-2 melanoma 67% | EKVX NSCLC 47.8% | SN12C renal 25.6% | UO-31 renal 38% | TK-10 renal 86.6% | ACHN renal 42% | CAKI-1 renal 43.2% | A498 renal 61.1% | MOLT-4 leukemia 38.4% | SR leukemia 26.9% | RPMI-8226 leukemia 42.8% | OVCAR-8 ovarian 52.3% | OVCAR-5 ovarian 88.3% | OVCAR-4 ovarian 47.7% | SK-OV-3 ovarian 101% | IGROV1 ovarian 84.8% | HS 578T breast 44.6% | NCI/ADR-RES ovarian 74.6%
